Compound activity: PubChem BioAssay, National Center for Advancing Translational Sciences (NCATS)
Hits are enriched below; roughly 10% of the tested compounds scored in any of these assays.
KinaseGlo FLuc: Kinase-Glo luciferase inhibition (counter-screen) | Q27757 | Kinase-Glo luciferase, ATP luminescence, 8 min | Potency, µM (series often up to 38.3 µM), for the others: top-dose activity change, negative = inhibition, hits mostly inhibitors | actives 0.28% (n = 200,000); active means well fitted inhibition curve with a large enough effect; inconclusive means small, poorly fitted or top-dose-only effect; further: potency means the concentration at half of the fitted maximal effect; nearly all actives have a fitted effect of over 60% in size
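Recombinant Kinase-Glo luciferase, 10 uM ATP (linear range), luciferin; imidazole pH 7.2 / KCl / MgCl2 / Tween / BSA buffer; 8 min RT; luminescence.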
IMPase inh: membrane-permeable compound that blocks inositol monophosphatase. P97697. CHO-M1 cells, IP1 accumulation, HTRF TR-FRET ratio. inhibition (IP1 accumulation), % at 46.1 µM. 120,000 tested, under 10 active; active means well fitted curve in the direction sought with a large enough effect in the signal ratio, not every such curve was filed as active; inconclusive means small, poorly fitted or top-dose-only effect, or a change in a side signal; inactive means no such curve, though single readings can be large or run the other way; the % refers to the signal ratio;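 further: cells stimulated with carbachol in lithium chloride buffer; plate controls were DMSO basal wells for no effect and reference inhibitor wells for full effect; higher means more IMPase inhibition seen as more IP1 and lower FRET ratio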
Target sequence (P97697 whole entry, looked up): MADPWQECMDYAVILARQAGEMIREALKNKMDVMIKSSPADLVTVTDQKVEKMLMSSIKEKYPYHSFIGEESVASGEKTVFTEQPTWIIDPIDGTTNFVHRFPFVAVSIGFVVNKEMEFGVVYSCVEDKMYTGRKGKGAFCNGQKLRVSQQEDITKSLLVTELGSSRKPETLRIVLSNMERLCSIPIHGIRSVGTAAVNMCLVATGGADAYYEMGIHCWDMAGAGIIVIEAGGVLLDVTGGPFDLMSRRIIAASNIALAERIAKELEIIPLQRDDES
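Seeded CHO-M1 cells were dosed with compound at up to 46 uM, stimulated with carbachol for 30 min, then lysed in IP-One detection reagents. Higher IP1 lowers the TR-FRET signal.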
PNC assembly inh: blocks assembly of the perinucleolar compartment | PC3M PTB-GFP, PNC prevalence imaging, 16 h; active compounds read low | activity change (PNC), negative = inhibition, % at 10 µM | actives 3.1% (n = 140,000);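 active means readout at or below -70, meaning at least 70% loss of cells showing the perinucleolar compartment, a nuclear body marking cancer cells; inconclusive means readout between -30 and a set limit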;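 further: plate controls were DMSO wells for no effect and camptothecin positive control wells for full effect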
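Read-out is percentage of cells bearing a perinucleolar compartment, from automated 20x imaging of fixed, Hoechst-stained PC3M PTB-GFP cells. Cells were seeded 4 h, then exposed 16 h to compound (23 nl of library stock) in duplicate plates.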
HPGD inh: HPGD (human) dehydrogenase inhibition. P15428. purified HPGD, NADH fluorescence kinetic, PGE2 substrate. Potency, µM, for the others: at the highest dose activity change, negative = inhibition, actives largely listed as inhibitors. actives 4.3% (n = 150,000). AID 894; further: potency means the concentration at half of the fitted maximal effect
Target sequence (P15428 whole entry, looked up): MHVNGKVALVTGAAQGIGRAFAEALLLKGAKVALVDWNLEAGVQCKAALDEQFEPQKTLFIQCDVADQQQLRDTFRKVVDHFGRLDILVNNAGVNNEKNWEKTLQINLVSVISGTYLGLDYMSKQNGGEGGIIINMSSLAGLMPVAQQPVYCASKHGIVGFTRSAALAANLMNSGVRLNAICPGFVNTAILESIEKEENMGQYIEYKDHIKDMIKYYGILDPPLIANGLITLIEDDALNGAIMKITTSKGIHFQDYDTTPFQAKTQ
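NADH formation kinetics: reaction with 30 uM PGE2 and 1 mM NAD+ (final), 20 nM enzyme, Tris-HCl pH 8 with Tween 20, after 15 min compound preincubation at room temperature. Fluorescence change, last versus first of five reads.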
LMNA splice mod: changes lamin A minigene splicing in HeLa cells; AID 1487; Potency, µM (highest dose often 46.1 µM), for the others: at the top dose ratio change, negative = inhibition, usual class: inhibitors; HeLa LMNA splicing GFP/RFP minigene ratio, 48 h; actives 0.01% (n = 200,000); active means well fitted inhibition curve with a large enough effect in the signal ratio, with a control signal flat, not every such curve was filed as active; inconclusive means small, poorly fitted or top-dose-only effect, or effect the other way, or a change in a side signal; the % refers to the signal ratio; further: potency means the concentration at half of the fitted maximal effect
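S3 HeLa cells stably expressing lamin A-EGFP splicing minigene plus DsRed2, 600 cells/well, 48 h compound exposure at 37C. Laser-scanning cytometry; analysed as GFP (500-530 nm)/RFP (575-640 nm) total intensity ratio; 0.5% DMSO vehicle.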
ALDH1A1 block: inhibitors of human aldehyde dehydrogenase 1A1; actives 7.3% (n = 220,000); Potency, µM (top dose mostly 75.3 µM), for inactives: top-dose activity, negative = inhibition, usual class: inhibitors; Purified ALDH1A1, NADH fluorescence, propionaldehyde substrate; P00352;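 further: potency means the concentration at half of the fitted maximal effect; plate controls were no enzyme wells and a reference inhibitor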
* marks the source's active call; other numbers are inactive results; ? = inconclusive; / = not tested or not shown; [ ] = remark or other dose. Unless noted, the call rests on the fitted dose curve; in most records, active means well fitted inhibition curve with a large enough effect (not every such curve was filed as active); inconclusive means small, poorly fitted or top-dose-only effect, or another doubt; inactive means no such curve, though single readings can be large or run the other way. Unless noted, on the % scale 0 is the no-effect control and ±100 the full control effect.

SMILES	KinaseGlo FLuc	IMPase inh	PNC assembly inh	HPGD inh	LMNA splice mod	ALDH1A1 block
O=C(Cn1nnc(-c2ccccc2F)n1)Nc1ccc(S(=O)(=O)NC2CCCC2)cc1	1.0%	0.2	27.4	7.08µM*	12.0%	0.3%
COc1cccc(C(=O)Nc2cccc(C(=O)NCC(C)C)c2)c1	0.7%	/	?	-7.1%	-14.2%	6.5%
CC(C)c1ccc(NC(=O)c2cc(S(=O)(=O)NCC3COc4ccccc4O3)ccc2F)cc1 (centres undefined)	1.0%	/	-113.4*	-11.0%	?	?
C[C@@H]1C[C@](C)(C(=O)c2ccco2)C=C1c1ccco1	-1.2%	/	/	-8.4%	/	14.1µM*
Cc1oc(/N=C/c2cccc3ccccc23)c(C#N)c1C	13.2%	5.3	25.9	-17.1%	2.3%	?
COc1ccc(CCC(=O)Nc2cccc(Cl)c2)cc1	-3.3%	/	-82.7*	-8.6%	-2.1%	-11.2%
CC(=O)N1CCC2(CC1)CN(C(c1ccccc1)c1ccccc1)C2	-0.7%	/	/	-6.1%	/	0.5%
CCCn1c(SCC(=O)c2cc(OC)ccc2OC)nnc1C(C)C	-4.5%	-8.2	?	-7.2%	2.3%	?
COC(=O)c1ccccc1COn1c(=O)c(C)[n+]([O-])c2ccccc21	0.7%	-1.9	-21.7	-3.7%	-2.6%	22.4µM*
CCN(C(=O)/C=C/c1ccc2c(c1)OCO2)c1ccccc1	-4.9%	/	-83.6*	28.2µM*	0.6%	-15.2%
Cc1ccc2nc(N3C(=O)C(O)=C(C(=O)c4ccco4)C3c3cccs3)sc2c1 (centres undefined)	-0.3%	-16.9	-10.7	14.1µM*	1.1%	?
Cc1ccc(N2C(=O)CC(Sc3ccccc3C(=O)O)C2=O)c([N+](=O)[O-])c1 (centres undefined)	3.7%	/	/	/	?	2µM*
Cc1ccc(C)c(-n2c(-c3ccc4c(c3)OCO4)n[nH]c2=S)c1	-1.5%	0.0	-14.6	?	9.2%	?
COc1ccc(Oc2nccc(OC)c2C#N)cc1	1.9%	7.5	-22.6	-4.0%	1.2%	-12.4%
O=C(NC(=S)Nc1cccc2cnccc12)c1ccccc1	0.8%	/	/	/	/	-6.4%
Cc1ccc(N(CC(=O)NCCSCc2ccco2)S(=O)(=O)c2ccc(F)cc2)cc1	0.0%	/	/	/	?	20µM*
C=CCn1c(=S)[nH]c2sccc2c1=O	0.6%	/	/	/	8.0%[46 µM]	31.6µM*
CCOC(=O)/C(C#N)=C1/C=Nc2ccccc2N1	-4.6%	-1.2	?	-13.1%	-1.2%	-9.5%
CCc1ccc(-n2nc(C)c3c(C(=O)Nc4cc(C)c(Cl)cc4OC)cc(C)nc32)cc1	/	/	/	/	6.1%[46 µM]	/
FC(F)(F)c1cnc(-c2cnc(-c3ccncc3)nc2)c(Cl)c1	2.0%	/	/	/	6.4%[9.22 µM]	17.8µM*
CC(C)(C)c1ccc(S(=O)(=O)NCCc2ccncc2)cc1	7.7%	?	?	-14.1%	?	?
c1ccc(-c2nn3c(Cn4nnc5ccccc54)nnc3s2)nc1	-1.3%	-0.5	?	7.08µM*	10.3%	3.16µM*
Cc1cc(/C=N/NC(=O)c2ccc(O)cc2)c(C)n1C1CC1	2.4%	/	/	/	/	-6.1%
COc1cccc(N2CC(C(=O)Nc3nnc(SCC(=O)Nc4cc(C)on4)s3)CC2=O)c1 (centres undefined)	-0.6%	/	/	/	7.1%[46 µM]	4.3%
O=S(=O)(c1ccccc1)c1ncc(C(F)(F)F)cc1O	2.7%	/	/	/	7.7%[46 µM]	?
CCOc1ccc(NC(=S)NNC(=O)c2cc(Br)ccc2Cl)cc1	0.0%	/	/	/	/	12.6µM*
CC(C)(C)c1ccc(CN2N=Nc3ccccc3S2(=O)=O)cc1	-1.7%	2.0	2.8	?	?	22.4µM*
COc1ccc(Oc2ncc3nc(C)c(=O)n(Cc4ccc(F)cc4)c3n2)cc1	-0.8%	/	/	-18.7%	/	25.1µM*
Oc1c(C(c2ccccc2F)N2CCCCC2)sc2nc(-c3ccco3)nn12 (centres undefined)	/	/	/	/	-11.0%[46 µM]	/
